84 sequences from the OligoGym collection can be followed below.

Targets include FNTB; FOXK1; FOXN4; FPGS; FTL; FZR1; GALE; GH2; GLP1R; GLIS2; GLRA3; GNAQ; GPIHBP1; GPR3; GPR89B.
Holding throughout (test): pooled miR-30 sensor sort-seq; sequence = guide strand
Common to all, as to settings: shRNA
Also: reference of the scale not given here.

The sequence TATTGAAACGTATAAACCTTGT displayed a sensor-assay potency score (higher = more potent) in the experiment with FNTB of -0.892. In the experiment with FNTB, AAGAACTGAAGACCTCTTGGAT registered a sensor-assay potency score (higher = more potent) of -0.153.

Consider TTCTTTGTGATAGAGCGACGTG, for which the sensor-assay potency score (higher = more potent) with FOXK1 is -0.986. Turning to TTCAGAGACAGGTTGTGCCGCA, the sensor-assay potency score (higher = more potent) with FOXN4 was determined as 0.475. With TTGAGATGAATGCACAGCCACG, the sensor-assay potency score (higher = more potent) with FOXN4 was -1.27.

With TTTGGGAATACCGGTACTCTGG, the sensor-assay potency score (higher = more potent) in the experiment with FOXK1 is -1.08. In the experiment with FNTB, TTCTGTAGAAAGTATGTAGTGG yielded a sensor-assay potency score (higher = more potent) of 0.598. Take TATAAACCTTGTCTGACTGGGG: the sensor-assay potency score (higher = more potent) with FNTB was 0.554. TTGCCATCTGCTGCAGCCGAGG: the sensor-assay potency score (higher = more potent) in the experiment with FOXN4 was -1.85.

AAGGTGTGGATACTGACCGGGT: the sensor-assay potency score (higher = more potent) with FNTB is -0.0926. In the experiment with FOXN4, TCCTCCATCTTGTCGATGCGGG came in with a sensor-assay potency score (higher = more potent) of -1.47. Sequence TTGCCGGCTAAACTGTTCGTGG showed a sensor-assay potency score (higher = more potent) with FOXK1 of -1.1. As to ATGAGGAACTCGAACTCGCGGC, in the experiment with FOXK1, the sensor-assay potency score (higher = more potent) was -0.982. On to TCATCTAGCAGTTCCAAGCTGT, for which the sensor-assay potency score (higher = more potent) with FNTB is 0.0729. Turning to TTTGACTCATCCTTGGGGCTGT, in the experiment with FOXK1, the sensor-assay potency score (higher = more potent) worked out at 0.206.

The sequence TGATAGAGCGACGTGAACTGGA yielded a sensor-assay potency score (higher = more potent) with FOXK1 of 0.268.

The sequence TTTCAGATAATGGAAGTGCTTC yielded a sensor-assay potency score (higher = more potent) with FNTB of -0.367. Regarding TAGAAAGTATGTAGTGGCCTGG, the sensor-assay potency score (higher = more potent) with FNTB was -0.497.

For TAAACTGTTCGTGGGAACCGCA, the sensor-assay potency score (higher = more potent) with FOXK1 was -0.882. In the case of TCAGTGTTCATGTCGGTGCTGA, in the experiment with FOXN4, the sensor-assay potency score (higher = more potent) is -0.14. Sequence TTTGATAAAGTAACGGTTCAAA displayed a sensor-assay potency score (higher = more potent) in the experiment with FOXK1 of -0.935.

Take TACTGAAGAAGCTTCTCTCTGT: the sensor-assay potency score (higher = more potent) in the experiment with FNTB is 0.515. Sequence TAGCATTGAAGAGCAAGACTCG yielded a sensor-assay potency score (higher = more potent) with FPGS of -0.404. On to TTGCTGCAAACTCTGCTGCCAG, for which the sensor-assay potency score (higher = more potent) with FOXK1 was -1.02.

TGAAGCTGTAGATCTCGCTCAC returned a sensor-assay potency score (higher = more potent) in the experiment with FOXN4 of 0.304. In the case of ATGTTGATGAAGTCTACAGGAG, in the experiment with FOXN4, the sensor-assay potency score (higher = more potent) was -1.25. Sequence TCATGCAACATGGCTCCGCTGC yielded a sensor-assay potency score (higher = more potent) with FNTB of -1.29. TTGGGTCGCAAGGAGCTGCAAA: the sensor-assay potency score (higher = more potent) with FOXK1 was -0.645.

Turning to TACAAGGTGGTTGAACTTGTAA, in the experiment with FNTB, the sensor-assay potency score (higher = more potent) is -0.905.

With TTGTAAGAACTGAAGACCTCTT, the sensor-assay potency score (higher = more potent) with FNTB amounted to 0.275. The sequence TTGTCGAAGGCCTCTTTTCAGA returned a sensor-assay potency score (higher = more potent) with FNTB of -1.02.

Sequence TGGATCTTGATGGCCGTGCTGG registered a sensor-assay potency score (higher = more potent) with FOXK1 of -0.887. In the experiment with FNTB, TCTGTAGCCACTATCTGGGGGA yielded a sensor-assay potency score (higher = more potent) of 0.162. On the same count and under the same terms, the result for TCCACCAGCTTGTTGCAGCGGC reads -1.13.

The sequence TAGATCTCGCTCACAGGCAGGC displayed a sensor-assay potency score (higher = more potent) with FOXN4 of -0.142. Turning to TTGCATCTTCAGGAGACGCTCG, the sensor-assay potency score (higher = more potent) in the experiment with FTL was -0.127. In the experiment with FZR1, TCATTCTGGATGACGATCTGGC registered a sensor-assay potency score (higher = more potent) of 0.47. As to TCGATGAAGAACTTGGACTTGC, the sensor-assay potency score (higher = more potent) in the experiment with GALE is -0.0111. On the same count and under the same terms, to TCAAACTCCACAGAGCGGCCTG belongs -0.0381. TTCTGCTGCGTTTTCACCCTGT had a sensor-assay potency score (higher = more potent) with GH2 of 0.325. With TCAAACTTGCTGTAGGACTGAT, in the experiment with GH2, the sensor-assay potency score (higher = more potent) was 0.205.

In the experiment with GLP1R, TTATATCCTATTATTTTCCTTG showed a sensor-assay potency score (higher = more potent) of -0.237. Consider TTTATAAACTTCCTCTCCCATG, for which the sensor-assay potency score (higher = more potent) with GLIS2 was -1.13. TAGGCTGTGAAGCTGAATCGGC registered a sensor-assay potency score (higher = more potent) in the experiment with GLRA3 of -0.0399. On to TTGCTTGTAGACATGGTCCCAT, for which, in the experiment with GLRA3, the sensor-assay potency score (higher = more potent) is 0.533. Take TTTGATGTCTGTCTTGCACATG: in the experiment with GLP1R, the sensor-assay potency score (higher = more potent) was -0.835.

With ATAGTCATTAGCTTATCTCTTT, the sensor-assay potency score (higher = more potent) with GLIS2 is -0.353. Turning to ATGAGCAGAAACACCAGGCGGC, the sensor-assay potency score (higher = more potent) with GLP1R is -0.579. With TTGCAGAACAAGTCTGTGGCAG, the sensor-assay potency score (higher = more potent) with GLP1R worked out at 0.187.

On to TAAAACTCTATGCTAACAGCAA, for which, in the experiment with GLIS2, the sensor-assay potency score (higher = more potent) is -0.574.

On to TAGCATTGAATTACAAATCAAG, for which, in the experiment with GLRA3, the sensor-assay potency score (higher = more potent) is -1.08.

ATAATTGATATTCTCGTCGTCT: the sensor-assay potency score (higher = more potent) in the experiment with GNAQ worked out at 0.0326. Sequence TTTAAGAACAGAATAACCGAGG had a sensor-assay potency score (higher = more potent) with GNAQ of -0.0655. The sequence TGGATGAGCATCTTGTACCTGG displayed a sensor-assay potency score (higher = more potent) with GLIS2 of -0.352. In the experiment with GLP1R, TTGGAGTTCCTGGTCCAGCAGC gave a sensor-assay potency score (higher = more potent) of -1.12. Regarding TTCAGGTGGATGTAGTTCCTGG, in the experiment with GLP1R, the sensor-assay potency score (higher = more potent) is -0.141. As to TAGAAAGGCACTTAGAACCTGT, the sensor-assay potency score (higher = more potent) in the experiment with GLIS2 amounted to 0.24. For the sequence TTTTGCAGCCACGAACTCCTTG, in the experiment with GLP1R, the sensor-assay potency score (higher = more potent) turned out to be 0.187. In turn, TTCTTCTTTCAACAGAAACTGG registered a sensor-assay potency score (higher = more potent) with GLRA3 of -0.833. Consider TTGATGTCTGTCTTGCACATGA, for which the sensor-assay potency score (higher = more potent) with GLP1R was -0.0737. With TAGCTTTGACATATGAAACTTT, in the experiment with GLRA3, the sensor-assay potency score (higher = more potent) was -0.212. Regarding TTGCATGTGACATTAACTGGAG, in the experiment with GLRA3, the sensor-assay potency score (higher = more potent) was -0.491.

Sequence TTGATGAAGACGGACAATGCTC showed a sensor-assay potency score (higher = more potent) in the experiment with GLP1R of -0.64. With TTTCACAGAAGAGTTTCCGTTC, the sensor-assay potency score (higher = more potent) with GLIS2 amounted to 0.4. TTCTCGTTGGTGTGTGTGCGGA showed a sensor-assay potency score (higher = more potent) in the experiment with GLIS2 of -0.632.

TTGATAAACGTACTCTTGCCAC: in the experiment with GNAQ, the sensor-assay potency score (higher = more potent) was -0.533. Turning to TTGTATGGGATCTTGAGTGTGT, in the experiment with GNAQ, the sensor-assay potency score (higher = more potent) was 0.798. In the experiment with GLRA3, TGACTTTGCATAGCTAACCAAA displayed a sensor-assay potency score (higher = more potent) of -1.29. In turn, TATTCTTTCTCTTTCGTCGAAA gave a sensor-assay potency score (higher = more potent) with GLRA3 of -0.712. With ATCGTTGACATGGTCCACCAGG, the sensor-assay potency score (higher = more potent) with GLIS2 was -0.948. On to TAACATATAAACACATTGGCAG, for which the sensor-assay potency score (higher = more potent) with GLRA3 was -0.00869.

For the sequence TATTGTTATAGTCATTAGCTTA, the sensor-assay potency score (higher = more potent) in the experiment with GLIS2 was -0.656. TTCCTTGCACATCACATGCCTC yielded a sensor-assay potency score (higher = more potent) in the experiment with GLP1R of -0.533.

On to TAGTTCATGTTGGAGTTCCTGG, for which, in the experiment with GLP1R, the sensor-assay potency score (higher = more potent) was -0.642.

Sequence TAGTCATTAGCTTATCTCTTTT had a sensor-assay potency score (higher = more potent) in the experiment with GLIS2 of -1.29. Sequence TATCCTATTATTTTCCTTGCAC yielded a sensor-assay potency score (higher = more potent) in the experiment with GLP1R of 0.182. TTATTCTTTCTCTTTCGTCGAA displayed a sensor-assay potency score (higher = more potent) with GLRA3 of 0.181. In the experiment with GLIS2, TTTTTTTAAAACTCTATGCTAA yielded a sensor-assay potency score (higher = more potent) of -0.424. With TATACATGTTTGTACATCCATG, the sensor-assay potency score (higher = more potent) in the experiment with GLRA3 is -1.26. With TTCGAGATCTTGCACTGTCTGT, in the experiment with GLRA3, the sensor-assay potency score (higher = more potent) is -0.307. Sequence TTGGAATAGCGCTTGTTGCAGC yielded a sensor-assay potency score (higher = more potent) with GLIS2 of -0.438.

With ATCCTCATCTTCCTCGTCGTAG, in the experiment with GPIHBP1, the sensor-assay potency score (higher = more potent) was -0.474. For the sequence TTGTCTCTGAATAGTAGGTGAG, in the experiment with GPR3, the sensor-assay potency score (higher = more potent) is -1.17. Consider TACCATAGACATCTCTTGCCCC, for which the sensor-assay potency score (higher = more potent) in the experiment with GPR89B worked out at 0.0271.
